# Experimental data: PubChem BioAssay
# Several values for one entry are separate records, joined by “and”; a condition that tells them apart may be missing. Identical values can stand only once. Activity calls are given as the source filed them. Unless noted, no stated cut-off is given here; in the data, active means inhibition above about 80%; inactive means the rest.
# Experiments:
# [1] = HTB85 osteosarcoma cell growth inhibition, synergistic combos for chromothripsis tumors, BGB or cisplatin IC20 combos (AID 1671453); settings: HTB85 osteosarcoma cells, drug combinations, stronger effect = higher value;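 further: cells exposed for 96 hours before readout; 0% = vehicle DMSO and 100% = high DMSO killing control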
# [2] = CRL2098 osteosarcoma cell growth inhibition, synergistic combos for chromothripsis tumors, BGB or cisplatin IC20 combos (AID 1671454); settings: CRL2098 osteosarcoma cells, drug combinations, stronger effect = higher value;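 further: cells exposed for 96 h before readout; 0% = vehicle DMSO and 100% = killing by high DMSO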
# [3] = HD-MB03 medulloblastoma cell growth inhibition, synergistic combos for chromothripsis tumors, BGB or cisplatin IC20 combos (AID 1671455; in the data active means inhibition above about 83%;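 further: 0% = vehicle DMSO and 100% = high DMSO as cytotoxic control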); settings: HD-MB03 medulloblastoma cells, stronger effect = higher value
# [4] = UWB1.289 ovarian carcinoma cell growth inhibition, synergistic combos for chromothripsis tumors, BGB or cisplatin combos (AID 1671456); settings: UWB1.289 ovarian carcinoma cells, stronger effect = higher value;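 further: cells exposed to compound for four days; 0% = vehicle DMSO and 100% = killing by high DMSO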
# [5] = LFS_MB_2R medulloblastoma cell growth inhibition, synergistic combos for chromothripsis tumors, cisplatin combos (AID 1671457); settings: LFS_MB_2R medulloblastoma cells, stronger effect = higher value;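 further: cells exposed to compound for four days before readout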
# [6] = MDA-MB-436 breast carcinoma cell growth inhibition, synergistic combos for chromothripsis tumors, BGB or cisplatin combos (AID 1671458; call rule not given here;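 further: cells exposed for 96 hours; 0% = vehicle DMSO and 100% = killing by high DMSO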); settings: MDA-MB-436 breast carcinoma growth inhibition, drug combinations, stronger effect = higher value
# [7] = UWB1.289_BRCA1 ovarian cancer growth, cell-based, BGB or cisplatin combinations (AID 1671459); settings: UWB1.289 BRCA1 ovarian carcinoma, drug combinations, stronger effect = higher value
# [8] = human astrocyte viability loss, single and combined drugs, cytotoxicity control for chromothriptic childhood tumor combination screen, cell-based, BGB or cisplatin IC20 combos (AID 1671460); settings: Human astrocytes, drug combinations, stronger effect = higher value;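 further: cells exposed to compounds for 96 hours before viability readout; 0% = vehicle and 100% = killing control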
# [9] = growth inhibition of BT084 medulloblastoma cells, cell-based, ICGC_MB145, cisplatin and BGB IC40 combos (AID 1671461); settings: drug combinations, stronger effect = higher value;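 further: cells exposed to drugs for 96 hours; 0% = vehicle DMSO and 100% = high DMSO full killing control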
# [10] = growth inhibition of RCMB18 medulloblastoma cells, cell-based, cisplatin and BGB IC40 combos (AID 1671462); settings: stronger effect = higher value;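 further: cells exposed to compound for four days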
# [11] = growth inhibition of CRL1545 osteosarcoma cells, cell-based, cisplatin and BGB IC20 combos (AID 1671464); settings: stronger effect = higher value;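 further: cells exposed to compound for 96 hours before readout; 0% = vehicle DMSO and 100% = high DMSO killing control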
# [12] = measured here: combination with cisplatin, at 0.5 µM
compound,measurement,setting,value
CN(C)CC(=O)Nc1ccc2[nH]c(=O)c3ccccc3c2c1,inhibition,[1]; at 0.5 µM,-2.64% (inactive) and 6.11% (inactive) and -9.79% (inactive)
same,inhibition,"[1]; measured here: with BGB IC20, at 0.5 µM",-8.36% and -5.68% and -25.9%
same,inhibition,"[1]; measured here: with BGB IC20, at 5 µM",-24.1% and 8.44% and -2.25%
same,inhibition,"[1]; measured here: with cisplatin IC20, at 0.5 µM",-8.52% and 5.14% and 3.46%
same,inhibition,"[1]; measured here: with cisplatin IC20, at 5 µM",-29.8% and -39.5% and -46.8%
same,inhibition,"[1]; single agent, at 5 µM",1.63% and -7.42% and 3.8%
same,inhibition,[2]; at 0.5 µM,-36.8% (inactive) and -23.4% (inactive) and -51.4% (inactive)
same,inhibition,"[2]; measured here: combination with BGB at IC20, at 0.5 µM",-71.3% and -23.5% and -26.5%
same,inhibition,"[2]; measured here: combination with cisplatin at IC20, at 0.5 µM",-19% and -5.62% and -82%
same,inhibition,[3]; at 0.5 µM,-0.31% (inactive) and -9.88% (inactive) and -18.4% (inactive)
same,inhibition,"[3]; measured here: combo with BGB at IC20, at 0.5 µM",0.82% and -0.47% and -22%
same,inhibition,"[3]; measured here: combo with cisplatin at IC20, at 0.5 µM",-8.4% and -20.4% and -29.9%
same,inhibition,[4]; at 0.5 µM,3.12% (inactive) and 0.71% (inactive) and -1.11% (inactive)
same,inhibition,"[4]; measured here: inhibition with BGB combination, at 0.05 µM",-1.46% and -11.5% and -12.3%
same,inhibition,"[4]; measured here: inhibition with cisplatin combination, at 0.05 µM",-5.87% and -5.94% and -12.4%
same,inhibition,[5]; at 0.5 µM,-1.17% (inactive) and -17.8% (inactive) and -26.4% (inactive)
same,inhibition,[5]; [12],-1.41% and -14.7% and -24.5%
same,inhibition,"[5]; measured here: combination with cisplatin, at 5 µM",-64% and -69.6% and -24.6%
same,inhibition,[6]; at 0.5 µM,-4.41% (inactive) and -15.5% (inactive) and -5.43% (inactive)
same,inhibition,"[6]; measured here: BGB combination, at 0.5 µM",-3.67% and -13.7% and -14%
same,inhibition,"[6]; measured here: BGB combination, at 5 µM",-15.9% and -32.7% and -34.6%
same,inhibition,"[6]; measured here: cisplatin combination, at 0.5 µM",-8.29% and -33% and -6.83%
same,inhibition,"[6]; measured here: cisplatin combination, at 5 µM",-17.2% and -39.2% and -6.55%
same,inhibition,"[7]; BGB combination, concentration series, at 5 µM",-7.67% and -9.61% and 17%
same,inhibition,[7]; at 0.5 µM,1.59% (inactive) and -0.05% (inactive) and -1.7% (inactive)
same,inhibition,"[7]; cisplatin combination, concentration series, at 5 µM",16.4% and 6.78% and -0.772%
same,inhibition,[8]; at 0.5 µM,0.7% (inactive) and -7.07% (inactive) and 10.3% (inactive)
same,inhibition,"[8]; measured here: combo with BGB IC20, at 0.5 µM",-4.06% and -11% and -10.6%
same,inhibition,"[8]; measured here: combo with cisplatin IC20, at 0.5 µM",6.3% and -10.6% and 20.9%
same,inhibition,[9]; at 0.5 µM,-5% (inactive) and -17.7% (inactive) and -25% (inactive)
same,inhibition,"[9]; cisplatin combination, at 0.5 µM",-11% and 0.828% and -68.7%
same,inhibition,"[9]; cisplatin combination, at 5 µM",-4.17% and -13.1% and -46%
same,inhibition,"[9]; measured here: BGB IC40 combination 0.05 uM, at 0.05 µM",25% and 2.93% and -19.8%
same,inhibition,"[9]; single agent, at 5 µM",-11.5% and -8.61% and -15%
same,inhibition,[10]; at 0.5 µM,-10.8% (inactive) and -26% (inactive) and -30.1% (inactive)
same,inhibition,"[10]; cisplatin combo, at 5 µM",-47.6% and -22.2% and -34.1%
same,inhibition,"[10]; measured here: BGB IC40 combination, at 0.05 µM",1.7% and -24.6% and -7.83%
same,inhibition,[10]; [12],-0.146% and -31.4% and -63.1%
same,inhibition,"[10]; single agent, at 5 µM",-17.1% and -32.1% and -45.8%
same,inhibition,[11]; at 0.5 µM,-19.1% (inactive) and 4.9% (inactive) and -4.49% (inactive)
same,inhibition,"[11]; measured here: with BGB IC20 combination, at 0.5 µM",-45.9% and 5.19% and -19.6%
same,inhibition,"[11]; measured here: with cisplatin IC20 combination, at 0.5 µM",-8.03% and 2.6% and 1.49%
same,inhibition,"[11]; single agent, at 0.05 µM",18.8% and -30.7% and 29.1%
same,inhibition,"[11]; single agent, at 5 µM",-20.3% and -21.7% and -53.8%
